Measured values: PubChem BioAssay
Values joined by “and” are separate entries in the source; they are usually repeats but may differ in a detail not shown here. Equal entries are not always repeated. Active and inactive are the calls of the source.

Assays:
[1] = small molecules captured by biotinylated probe aFSTL3 – biochemical, small-molecule microarray, fluorescence 635/667, stem cell growth factor project, primary screen (AID 1064); conditions: higher = more signal;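 note: measures binding of the biotinylated anti-FSTL3 antibody to printed compounds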
[2] = binders from COS7 lysate, DM2A8 probe, primary screen, torsin A project, cell lysate, small-molecule microarray, fluorescence 635/667 (AID 1065); conditions: higher = more signal, COS7 lysate expressing mutant human TOR1A
[3] = small molecules captured by biotinylated probe aFGF2 – biochemical, small-molecule microarray, fluorescence 635/667, stem cell growth factor project, primary screen (AID 1067); conditions: higher = more signal;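 note: measures binding of biotinylated aFGF2 protein to printed compounds on slides; z-score merges feature fluorescence and signal-to-noise across triplicate slides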
[4] = small molecules captured by biotinylated probe aFGF10 – biochemical, small-molecule microarray, fluorescence 635/667, stem cell growth factor project, primary screen (AID 1071); conditions: higher = more signal;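 note: score merges 667 nm spot intensity and signal to noise from triplicate slides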
[5] = biological target: Neurogenic locus notch homolog protein 2 (Homo sapiens) (UniProt Q04721); assay: small molecules binding Notch2 protein – biochemical, small-molecule microarray, 635 nm fluorescence, stem cell growth factors, primary screen (AID 1073); conditions: higher = more signal
[6] = biological target: Pro-neuregulin-1, membrane-bound isoform (Homo sapiens) (UniProt Q02297); assay: small molecules binding neuregulin-1 protein – biochemical, small-molecule microarray, fluorescence 635/667, psychiatric disease protein project, primary screen (AID 1075); conditions: NRG1 binding, 635 nm fluorescence, higher = more signal;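 note: score combines 667 nm spot fluorescence with signal to noise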
[7] = system: Neuregulin-1 EGF-like domain; assay: small molecules binding NRG1 EGF domain – biochemical, small-molecule microarray, 635 nm fluorescence, primary screen (AID 1081); conditions: higher = more signal;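 note: binding of the protein to compounds printed on small-molecule microarray slides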
[8] = FRG1 expression reporter modulators in myotubes – cell-based, C2C12 myotubes, firefly/Renilla luciferase, luminescence, FRG1 inhibition for FSHD, primary screen (AID 1084); conditions: FRG1 promoter luciferase, higher = more signal, called active from +8 up or from −8 down
[9] = small molecules captured by biotinylated probe aFST – biochemical, small-molecule microarray, fluorescence 635/667, stem cell growth factor project, primary screen (AID 1086); conditions: higher = more signal;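 note: score merges 667 nm fluorescence with signal-to-noise of each printed compound spot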
[10] = binders of probe aHhip on microarray, primary screen, stem cell growth factor project, biochemical, small-molecule microarray, fluorescence 635/667 (AID 1087); conditions: higher = more signal;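 note: score merges spot fluorescence at 667nm with spot signal to noise ratio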
[11] = system: PRMT1 (protein arginine N-methyltransferase 1); assay: small molecules binding arginine methyltransferase PRMT1 – biochemical, small-molecule microarray, 635 nm fluorescence, primary screen (AID 1088); conditions: higher = more signal;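 note: binding of Prmt1 protein to compounds spotted on small-molecule microarray slides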
[12] = growth effects on S. cerevisiae YJM789 – YJM789 clinical isolate, OD600, 24 h, basal, primary screen (AID 1089); conditions: higher = more signal, called active from +8 up or from −8 down;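 note: growth of clinical yeast isolate S. cerevisiae YJM 789 seeded 1000 cells per well; test concentration not given here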
[13] = S. pombe growth modifiers, basal conditions – strain 972, OD600, 24 h, no modulator, primary screen (AID 1090);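 note: basal condition with compound alone and no growth modifier present; test concentration not given here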; conditions: S. pombe 972 growth, higher = more signal, called active from +8 up or from −8 down
[14] = budding yeast growth modifiers under rapamycin – strain BY4716, OD600, 96 h, primary screen (AID 1091); note: test concentration not given here; conditions: S. cerevisiae BY4716 + rapamycin, higher = more signal, called active from +8 up or from −8 down
[15] = biological target: Torsin-1A-interacting protein 2 (Homo sapiens) (UniProt Q8NFQ8); assay: small molecules binding lysate-expressed LULL1 – cell lysate, human LULL1 lysate, 635/667 nm fluorescence, primary screen (AID 1092); conditions: small-molecule microarray, hLULL1 lysate binding, 635 nm fluorescence; higher = more signal;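 note: probe is lysate of COS7 cells overexpressing human LULL1; score merges per-feature 667 nm fluorescence with signal-to-noise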
[16] = optical density change of DRC41 E. coli – strain DRC41, OD650, 24 h, E. coli filamentation project, primary screen (AID 1093);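 note: MC1000 strain lacking acrAB efflux and sulA so SOS filamentation is blocked; test concentration not given here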; conditions: E. coli DRC41 growth, higher = more signal, called active from +8 up or from −8 down
[17] = probe aLefty2 binding to arrayed compounds – biochemical, biotinylated probe, 635/667 nm fluorescence, primary screen (AID 1094); conditions: small-molecule microarray, higher = more signal;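 note: score merges spot fluorescence near 667 nm with spot signal-to-noise ratio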
[18] = system: Noggin (protein binding on small-molecule microarray); assay: small molecules binding Noggin protein – biochemical, 635/667 nm fluorescence, primary screen (AID 1095); conditions: 635 nm fluorescence, higher = more signal;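 note: score merges 667 nm feature fluorescence with signal to noise over triplicate slides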
[19] = biological target: Neurogenic locus notch homolog protein 3 (Homo sapiens) (UniProt Q9UM47); assay: small molecules binding NOTCH3 protein – biochemical, 635/667 nm fluorescence, primary screen (AID 1096); conditions: small-molecule microarray, 635 nm fluorescence, higher = more signal
[20] = probe aEGFR binding to arrayed compounds – biochemical, biotinylated probe, 635/667 nm fluorescence, primary screen (AID 1097); conditions: small-molecule microarray, higher = more signal;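 note: probe is a biotinylated anti-EGFR antibody binding compounds printed on slides; score combines fluorescence near 667 nm and signal to noise of each spot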

Sequence of Neurogenic locus notch homolog protein 3 (Homo sapiens) (Q9UM47 whole entry, looked up): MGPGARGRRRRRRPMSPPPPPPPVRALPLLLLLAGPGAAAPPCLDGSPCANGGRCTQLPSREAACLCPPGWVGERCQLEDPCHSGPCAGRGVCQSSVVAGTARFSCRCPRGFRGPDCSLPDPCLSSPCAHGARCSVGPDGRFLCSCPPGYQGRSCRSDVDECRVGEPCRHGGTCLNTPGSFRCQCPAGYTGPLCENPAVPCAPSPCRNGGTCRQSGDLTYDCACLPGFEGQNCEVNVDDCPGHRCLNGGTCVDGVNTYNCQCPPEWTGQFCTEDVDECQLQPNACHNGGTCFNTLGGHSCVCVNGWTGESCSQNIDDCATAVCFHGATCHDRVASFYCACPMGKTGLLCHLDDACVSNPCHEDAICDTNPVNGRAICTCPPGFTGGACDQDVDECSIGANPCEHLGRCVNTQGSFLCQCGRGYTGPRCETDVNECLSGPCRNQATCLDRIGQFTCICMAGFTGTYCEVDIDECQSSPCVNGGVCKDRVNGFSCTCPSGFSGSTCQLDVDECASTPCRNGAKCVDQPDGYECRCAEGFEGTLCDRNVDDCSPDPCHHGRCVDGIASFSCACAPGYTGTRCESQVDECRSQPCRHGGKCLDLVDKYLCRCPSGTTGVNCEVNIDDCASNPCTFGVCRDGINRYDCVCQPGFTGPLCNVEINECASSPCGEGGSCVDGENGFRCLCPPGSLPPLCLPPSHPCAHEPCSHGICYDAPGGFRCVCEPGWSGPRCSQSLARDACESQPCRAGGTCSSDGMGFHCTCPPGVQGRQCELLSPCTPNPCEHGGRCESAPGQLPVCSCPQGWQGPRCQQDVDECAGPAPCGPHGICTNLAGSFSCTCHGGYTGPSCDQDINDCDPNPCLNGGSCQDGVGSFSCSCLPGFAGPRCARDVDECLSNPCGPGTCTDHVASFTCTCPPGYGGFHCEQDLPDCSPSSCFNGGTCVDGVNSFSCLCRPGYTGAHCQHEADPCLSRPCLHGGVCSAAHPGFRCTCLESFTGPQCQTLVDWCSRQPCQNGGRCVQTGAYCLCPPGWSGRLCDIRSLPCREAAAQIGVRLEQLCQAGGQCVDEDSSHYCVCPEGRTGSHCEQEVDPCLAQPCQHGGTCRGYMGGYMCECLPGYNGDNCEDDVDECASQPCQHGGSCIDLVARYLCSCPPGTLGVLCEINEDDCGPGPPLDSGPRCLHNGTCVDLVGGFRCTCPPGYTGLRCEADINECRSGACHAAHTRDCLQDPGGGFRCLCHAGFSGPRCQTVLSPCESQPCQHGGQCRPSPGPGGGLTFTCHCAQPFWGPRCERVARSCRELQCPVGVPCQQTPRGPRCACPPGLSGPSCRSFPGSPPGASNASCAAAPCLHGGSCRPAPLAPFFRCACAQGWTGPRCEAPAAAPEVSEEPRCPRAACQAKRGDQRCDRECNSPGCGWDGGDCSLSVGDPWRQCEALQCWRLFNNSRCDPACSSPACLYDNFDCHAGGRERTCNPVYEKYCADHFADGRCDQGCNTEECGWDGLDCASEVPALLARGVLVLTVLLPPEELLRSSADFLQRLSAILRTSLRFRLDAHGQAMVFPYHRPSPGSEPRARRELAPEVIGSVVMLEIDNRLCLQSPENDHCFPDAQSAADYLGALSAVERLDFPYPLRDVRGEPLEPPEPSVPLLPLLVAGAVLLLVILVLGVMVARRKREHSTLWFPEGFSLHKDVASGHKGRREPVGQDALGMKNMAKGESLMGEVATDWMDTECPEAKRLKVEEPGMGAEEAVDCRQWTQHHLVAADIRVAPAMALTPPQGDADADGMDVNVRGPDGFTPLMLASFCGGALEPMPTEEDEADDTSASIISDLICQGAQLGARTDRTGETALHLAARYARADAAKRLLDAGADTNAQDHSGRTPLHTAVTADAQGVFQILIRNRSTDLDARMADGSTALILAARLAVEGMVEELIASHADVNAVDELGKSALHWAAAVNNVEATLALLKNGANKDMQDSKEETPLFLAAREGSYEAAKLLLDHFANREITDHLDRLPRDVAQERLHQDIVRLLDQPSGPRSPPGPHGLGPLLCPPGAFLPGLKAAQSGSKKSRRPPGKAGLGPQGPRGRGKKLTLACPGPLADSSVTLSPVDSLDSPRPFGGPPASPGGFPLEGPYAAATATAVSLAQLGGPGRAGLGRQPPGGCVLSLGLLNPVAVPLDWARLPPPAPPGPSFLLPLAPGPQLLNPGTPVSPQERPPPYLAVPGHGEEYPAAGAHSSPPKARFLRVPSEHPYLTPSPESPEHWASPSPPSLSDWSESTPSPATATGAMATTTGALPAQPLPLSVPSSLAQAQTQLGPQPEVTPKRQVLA
Sequence of Torsin-1A-interacting protein 2 (Homo sapiens) (Q8NFQ8 whole entry, looked up): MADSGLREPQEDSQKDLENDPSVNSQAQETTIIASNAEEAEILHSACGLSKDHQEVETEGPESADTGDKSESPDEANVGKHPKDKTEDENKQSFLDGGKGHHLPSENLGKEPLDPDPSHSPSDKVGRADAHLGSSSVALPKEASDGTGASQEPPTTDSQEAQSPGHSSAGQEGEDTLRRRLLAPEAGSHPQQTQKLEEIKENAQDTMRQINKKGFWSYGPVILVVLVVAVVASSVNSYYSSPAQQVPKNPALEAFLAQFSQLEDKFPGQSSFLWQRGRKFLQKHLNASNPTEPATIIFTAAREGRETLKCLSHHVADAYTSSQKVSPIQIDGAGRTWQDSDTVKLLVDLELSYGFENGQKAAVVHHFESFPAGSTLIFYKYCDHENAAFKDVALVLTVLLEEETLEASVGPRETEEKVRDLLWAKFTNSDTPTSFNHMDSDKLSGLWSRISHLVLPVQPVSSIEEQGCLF
Sequence of Pro-neuregulin-1, membrane-bound isoform (Homo sapiens) (Q02297 whole entry, looked up, the tested form may be a part, canonical isoform): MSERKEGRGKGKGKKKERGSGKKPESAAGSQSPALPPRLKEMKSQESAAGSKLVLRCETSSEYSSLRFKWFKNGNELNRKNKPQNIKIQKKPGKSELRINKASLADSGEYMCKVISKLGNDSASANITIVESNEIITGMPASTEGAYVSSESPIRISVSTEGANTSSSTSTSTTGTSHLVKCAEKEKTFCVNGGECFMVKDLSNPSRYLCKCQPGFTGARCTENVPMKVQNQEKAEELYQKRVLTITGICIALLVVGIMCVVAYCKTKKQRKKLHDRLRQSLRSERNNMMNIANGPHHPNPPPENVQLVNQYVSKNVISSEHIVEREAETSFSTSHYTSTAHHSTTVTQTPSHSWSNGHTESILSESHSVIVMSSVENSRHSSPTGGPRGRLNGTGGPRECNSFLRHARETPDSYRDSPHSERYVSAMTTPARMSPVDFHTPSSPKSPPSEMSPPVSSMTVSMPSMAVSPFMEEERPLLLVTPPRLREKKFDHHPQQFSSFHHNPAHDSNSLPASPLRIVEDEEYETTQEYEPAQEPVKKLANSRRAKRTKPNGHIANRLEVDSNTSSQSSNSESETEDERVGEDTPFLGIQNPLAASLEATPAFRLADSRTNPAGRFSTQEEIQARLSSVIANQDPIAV

SMILES	composite z-score [1]	composite z-score [2]	composite z-score [3]	composite z-score [4]	composite z-score [5]	composite z-score [6]	composite z-score [7]	z-score [8]	composite z-score [9]	composite z-score [10]	composite z-score [11]	z-score [12]	z-score [13]	z-score [14]	composite z-score [15]	z-score [16]	composite z-score [17]	composite z-score [18]	composite z-score [19]	composite z-score [20]
C=CCN(Cc1ccccc1)C(=O)C1N(CCCCCCO)C(=O)C2C(C(=O)O)C3C=CC21O3 (stereo not given)	1.09 and 1.2	-1.16 and -1.37	-0.236 and -0.323	-1.2 and -1.78	-1.18 and -1.23	0.614 and 0.705	1.41 and 1.4	0.639 (inactive) and -0.331 (inactive)	-0.841 and -0.708	-0.5 and -0.204	-0.487 and -1.4	0.101 (inactive) and -1.39 (inactive)	0.624 (inactive) and -0.642 (inactive)	-0.889 (inactive) and -1.51 (inactive)	1.83 and 1.79	-0.142 (inactive) and 1.19 (inactive)	-0.0265 and 0.0515	-1.9 and -1.38	-1.59 and -0.439	-0.322 and -0.246
C#CCCCON=C1C[C@@H](O)[C@@H](O)[C@@H]2[C@@H]3C(=O)N(C4CCCCC4)C(=O)[C@@H]3CC[C@H]12	-0.283	0.145	-0.0423	0.612	0.784	0.717	0.793	-0.298 (inactive)	0.346	-0.0994	0.589	-0.177 (inactive)	-0.539 (inactive)	-0.193 (inactive)	1	0.318 (inactive)	0.0103	0.417	0.71	-0.0842
C=CCN(CCCCC)C(=O)C1N(C(C)(C)CO)C(=O)C2C(C(=O)O)C3C=CC21O3 (stereo not given)	0.215 and 0.754	-0.806 and -0.866	-0.223 and -0.193	-1.26 and -2.17	-1.64 and -2.02	-0.729 and 1.18	-0.369 and -0.726	0.521 (inactive) and 1.02 (inactive)	-2.01 and -0.558	-0.261 and 0.0274	-1.11 and -1.37	-0.447 (inactive) and -1.11 (inactive)	-0.342 (inactive) and -0.0005 (inactive)	-0.402 (inactive) and -0.177 (inactive)	-1.82 and -1.59	-0.373 (inactive) and -0.262 (inactive)	-0.202 and -0.159	-2.03 and -1.91	-1.09 and -0.779	-0.258 and -0.301
CCOC(=O)[C@@H]1CC2O[C@]23C[C@@H]1C(=O)N1CCC[C@@H]1[C@H]3O[Si](C)(C)C(C)(C)C (stereo not given in full)	-0.224 and -0.287	-0.457 and -0.0006	-0.238 and -0.0048	-0.235 and -0.144	-1.08 and -0.312	-0.737 and -0.343	-1.07 and -0.585	-0.304 (inactive) and 0.333 (inactive)	-0.378 and 0.223	-0.207 and -0.231	-1.64 and -0.147	-0.418 (inactive) and -1.22 (inactive)	-1.05 (inactive) and -0.791 (inactive)	-0.435 (inactive) and -0.321 (inactive)	-1.04 and 0.179	-0.458 (inactive) and -0.86 (inactive)	-0.357 and -0.0163	-0.355 and 0.12	-0.868 and -0.199	-0.12 and -0.0314
C=CCN(CCCCC)C(=O)C1N(c2c(Cl)cccc2CO)C(=O)C2C(C(=O)O)C3C=CC21O3 (stereo not given)	1.15 and 1.51	-0.58 and -2.44	-0.283 and -0.216	-1.66 and -1.11	-2.36 and -1.86	-0.855 and -0.992	-0.506 and -0.277	0.887 (inactive) and 0.699 (inactive)	-0.898 and -1.06	-0.169 and -0.213	0.0842 and -0.629	0.006 (inactive) and 0.769 (inactive)	-0.456 (inactive) and -0.0109 (inactive)	0.59 (inactive) and 0.045 (inactive)	-0.445 and -0.75	0.31 (inactive) and 0.437 (inactive)	0.156 and -0.0555	-2.4 and -2.23	-0.676 and -0.842	-0.441 and -0.411
CCCCCN1CC=CC23O[C@@H]4C=CCCOC(=O)C4[C@H]2C(=O)N(C(C)CO)[C@@H]3C1=O (stereo not given in full)	-1.32 and 1.66	0.852 and -1.23	-0.0341 and -0.148	-0.202 and -0.431	-0.88 and -0.932	1.03 and 1.11	1.54 and 1.32	0.212 (inactive) and 0.0905 (inactive)	-0.678 and 0.24	-1.02 and -0.274	0.432 and 0.967	-0.772 (inactive) and 0.61 (inactive)	-0.328 (inactive) and 0.278 (inactive)	-1.48 (inactive) and 0.779 (inactive)	1.01 and 2.94	1.78 (inactive) and 1.58 (inactive)	-0.401 and 0.157	0.157 and 0.362	0.311 and 0.388	-0.386 and -0.253
CCN1C(=O)[C@H]2[C@H]3[C@H](O)[C@H](O)CC(=NNC(=O)OCc4ccc(OC)cc4)[C@H]3CC[C@H]2C1=O	2.2	0.349	-0.0775	0.284	-0.0863	-0.116	-0.222	-0.0988 (inactive)	1.03	-0.0482	0.0536	0.523 (inactive)	-0.312 (inactive)	0.41 (inactive)	0.677	-0.17 (inactive)	0.656	-0.283	-0.143	0.0004
C=CCN(C(=O)C(c1cccs1)N(CCOCCO)C(=O)/C=C\C(=O)O)c1ccc(OC)cc1 (stereo not given)	-0.454 and 0.71	-0.415 and -1.59	-0.103 and -0.186	-0.729 and -1.06	-1.03 and -1.83	-0.933 and -1.12	-0.247 and -0.936	-0.993 (inactive) and -0.205 (inactive)	-0.348 and -0.687	-0.301 and -0.226	-1.56 and -0.685	-2.54 (inactive) and -0.463 (inactive)	-0.314 (inactive) and -2.05 (inactive)	-1.51 (inactive) and -0.835 (inactive)	-1.45 and -0.709	2.74 (inactive) and 2.71 (inactive)	-0.25 and -0.299	-0.482 and -1.39	-1.2 and -0.655	-0.172 and -0.316
